Experimental data taken from PubChem BioAssay (EPA / NIEHS).
Several values for one entry are separate records, joined by “and”; a condition that tells them apart may be missing. Equal entries are not always repeated. Activity calls are given as the source filed them. How the source made its calls: active means hit-call score of the fitted dose curve at least 0.9, where 1 is the maximum; inactive means score below 0.9.

Read-out: E-selectin (Homo sapiens) (UniProt P16581)
Assay: BSK_3C_Eselectin: BioMAP Diversity Plus: 3C Assay for Eselectin Biomarker Activity (AID 2283015);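 on outcome: cell surface E-selectin protein quantified by ELISA 24 h after dosing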
Settings: primary human endothelial cells (HUVEC); actives raise or lower the signal
Outline: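 Primary human umbilical vein endothelial cells (3C system), read 24 h after compound addition; E-selectin measured by ELISA. Bidirectional curve fitting against DMSO baseline; cytotoxicity by parallel SRB total-protein staining.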

Chain of E-selectin (Homo sapiens) (P16581 whole entry, looked up): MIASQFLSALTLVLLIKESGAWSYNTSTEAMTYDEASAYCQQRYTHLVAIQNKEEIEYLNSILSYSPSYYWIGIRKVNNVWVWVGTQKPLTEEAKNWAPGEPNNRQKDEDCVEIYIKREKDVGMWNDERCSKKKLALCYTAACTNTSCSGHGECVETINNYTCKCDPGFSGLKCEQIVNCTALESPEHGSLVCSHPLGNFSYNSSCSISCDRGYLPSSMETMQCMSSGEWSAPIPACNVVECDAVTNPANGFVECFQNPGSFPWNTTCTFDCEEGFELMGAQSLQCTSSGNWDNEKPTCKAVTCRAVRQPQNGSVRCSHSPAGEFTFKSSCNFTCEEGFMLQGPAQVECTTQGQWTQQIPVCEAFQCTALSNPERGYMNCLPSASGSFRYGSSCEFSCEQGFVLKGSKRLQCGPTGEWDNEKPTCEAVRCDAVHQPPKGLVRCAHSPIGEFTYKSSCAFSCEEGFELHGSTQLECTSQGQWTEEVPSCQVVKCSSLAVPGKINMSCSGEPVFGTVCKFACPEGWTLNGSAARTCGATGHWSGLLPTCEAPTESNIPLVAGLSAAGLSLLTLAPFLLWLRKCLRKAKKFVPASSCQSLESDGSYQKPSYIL

Compound | outcome | AC50
CS(=O)(=O)c1ccc(C2=C(c3ccccc3)C(=O)OC2)cc1 | inactive | –
CCOC(=O)C(C#N)=C(c1ccccc1)c1ccccc1 | inactive | –
CC1(C)CCC[C@]2(C)[C@H]3CCO[C@]3(C)CC[C@@H]12 | – | 36.9 µM (active) and 34.3 µM (active)
O=C1OC[C@H](Cc2cccc(O)c2)[C@H]1Cc1cccc(O)c1 | inactive | –
O=C(Nc1ccc2c(O)c(N=Nc3ccc(N=Nc4ccc(S(=O)(=O)O)cc4)cc3)c(S(=O)(=O)O)cc2c1)c1ccccc1 | inactive | –
C1=CC2C3C=CC(C3)C2C1 (stereo unspecified) | inactive | –
COc1cc(Cl)c(OC)cc1N | inactive | –
C=C(C)[C@H]1CC=C(C)C(=O)C1 | inactive | –
c1ccc(CCc2ccccc2)cc1 | – | 28.7 µM (active)
CC(=O)c1c(C)c([N+](=O)[O-])c(C(C)(C)C)c([N+](=O)[O-])c1C | inactive | –
CC(C=O)Cc1ccc(C(C)(C)C)cc1 (stereo unspecified) | – | 30.8 µM (active)
CCCCCC(C=O)=Cc1ccccc1 | – | 35.2 µM (active)

Read-out: Interleukin-1 alpha (IL1a), IL1A (gene 3552)
Assay: BSK_BE3C_IL1a: BioMAP Diversity Plus: BE3C Assay for Interleukin-1 alpha (IL1a) Biomarker Activity (AID 2283016)
Settings: primary human bronchial epithelial cells; actives raise or lower the signal
Outline: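 Measured in human lung primary bronchial epithelial cells: IL-1a by ELISA at 24 h after dosing, with bidirectional fitting against DMSO.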

Compound | outcome | AC50
CS(=O)(=O)c1ccc(C2=C(c3ccccc3)C(=O)OC2)cc1 | inactive | –
CCOC(=O)C(C#N)=C(c1ccccc1)c1ccccc1 | inactive | –
CC1(C)CCC[C@]2(C)[C@H]3CCO[C@]3(C)CC[C@@H]12 | – | 28.7 µM (active) and 29.6 µM (active)
O=C1OC[C@H](Cc2cccc(O)c2)[C@H]1Cc1cccc(O)c1 | inactive | –
O=C(Nc1ccc2c(O)c(N=Nc3ccc(N=Nc4ccc(S(=O)(=O)O)cc4)cc3)c(S(=O)(=O)O)cc2c1)c1ccccc1 | inactive | –
C1=CC2C3C=CC(C3)C2C1 (stereo unspecified) | inactive | –
COc1cc(Cl)c(OC)cc1N | inactive | –
C=C(C)[C@H]1CC=C(C)C(=O)C1 | inactive | –
c1ccc(CCc2ccccc2)cc1 | – | 27 µM (active)
CC(=O)c1c(C)c([N+](=O)[O-])c(C(C)(C)C)c([N+](=O)[O-])c1C | inactive | –
CC(C=O)Cc1ccc(C(C)(C)C)cc1 (stereo unspecified) | inactive | –
CCCCCC(C=O)=Cc1ccccc1 | inactive | –

Read-out: Monocyte Chemoattractant Protein-1 (MCP1), CCL2 (gene 6347)
Assay: BSK_3C_MCP1: BioMAP Diversity Plus: 3C Assay for Monocyte Chemoattractant Protein-1 (MCP1) Biomarker Activity (AID 2283017)
Settings: primary human endothelial cells (HUVEC); actives raise or lower the signal
Outline: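 Human umbilical vein endothelial cells (3C system) exposed to chemicals for 24 h; MCP-1 quantified by ELISA against the DMSO baseline with bidirectional fitting, and parallel SRB staining used to assess cytotoxicity.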

Compound | outcome | AC50
CS(=O)(=O)c1ccc(C2=C(c3ccccc3)C(=O)OC2)cc1 | inactive | –
CCOC(=O)C(C#N)=C(c1ccccc1)c1ccccc1 | inactive | –
CC1(C)CCC[C@]2(C)[C@H]3CCO[C@]3(C)CC[C@@H]12 | – | 26.4 µM (active) and 34.5 µM (active)
O=C1OC[C@H](Cc2cccc(O)c2)[C@H]1Cc1cccc(O)c1 | inactive | –
O=C(Nc1ccc2c(O)c(N=Nc3ccc(N=Nc4ccc(S(=O)(=O)O)cc4)cc3)c(S(=O)(=O)O)cc2c1)c1ccccc1 | inactive | –
C1=CC2C3C=CC(C3)C2C1 (stereo unspecified) | inactive | –
COc1cc(Cl)c(OC)cc1N | inactive | –
C=C(C)[C@H]1CC=C(C)C(=O)C1 | inactive | –
c1ccc(CCc2ccccc2)cc1 | – | 28.5 µM (active)
CC(=O)c1c(C)c([N+](=O)[O-])c(C(C)(C)C)c([N+](=O)[O-])c1C | inactive | –
CC(C=O)Cc1ccc(C(C)(C)C)cc1 (stereo unspecified) | – | 30.6 µM (active)
CCCCCC(C=O)=Cc1ccccc1 | – | 31.5 µM (active)
